Source: PubChem BioAssay AID651919 (Sanford-Burnham Center for Chemical Genomics, 2012)

Biological target: C-X-C chemokine receptor type 6 (Homo sapiens) (UniProt O00574)
Experiment: CXCR6 and CXCR5 receptor antagonist panel, profiling panel, selectivity assay for CXCR6 antagonist project, cell-based, CHO-K1 PathHunter beta-arrestin, luminescence, set 4 (AID 651919)
Conditions: run 4, at 79 µM (top of the series)

Chain of C-X-C chemokine receptor type 6 (Homo sapiens) (O00574 whole entry, looked up): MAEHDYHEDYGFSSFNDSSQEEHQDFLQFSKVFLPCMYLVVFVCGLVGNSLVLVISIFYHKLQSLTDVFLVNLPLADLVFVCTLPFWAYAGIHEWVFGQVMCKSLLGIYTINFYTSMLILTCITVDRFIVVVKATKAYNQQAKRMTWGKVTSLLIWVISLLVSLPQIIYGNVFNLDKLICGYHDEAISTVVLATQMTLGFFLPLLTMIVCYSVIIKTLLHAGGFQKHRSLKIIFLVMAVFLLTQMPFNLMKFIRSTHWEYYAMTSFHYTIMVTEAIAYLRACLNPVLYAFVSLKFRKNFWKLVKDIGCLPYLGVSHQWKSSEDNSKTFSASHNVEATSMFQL

SMILES | inhibition [%]
COc1cc(C(=O)NC2CC3CCCC(C2)N3CC(=O)Nc2ccccc2)cc(OC)c1OC (configuration not stated) | 92.9
COc1cc(C(=O)NC2CC3CCCC(C2)N3CC(=O)Nc2ccccc2Cl)cc(OC)c1OC (configuration not stated) | 99
